In the library only some 8.9% were active in any assay of this set; here they are far more common.
DRD3 antagonist: D3 dopamine receptor (human) antagonism; D3R cells, DiscoveRx beta-arrestin luminescence, antagonist mode; stronger effect = lower value; max response, negative = inhibition, %; 360,000 tested, 2.5% active; in the data active = max response below about -50%; inconclusive = no clear call, values can overlap the other calls; note: % is set by controls: 0 for no effect and ±100 for the full control effect
Target sequence (P35462 whole entry, looked up): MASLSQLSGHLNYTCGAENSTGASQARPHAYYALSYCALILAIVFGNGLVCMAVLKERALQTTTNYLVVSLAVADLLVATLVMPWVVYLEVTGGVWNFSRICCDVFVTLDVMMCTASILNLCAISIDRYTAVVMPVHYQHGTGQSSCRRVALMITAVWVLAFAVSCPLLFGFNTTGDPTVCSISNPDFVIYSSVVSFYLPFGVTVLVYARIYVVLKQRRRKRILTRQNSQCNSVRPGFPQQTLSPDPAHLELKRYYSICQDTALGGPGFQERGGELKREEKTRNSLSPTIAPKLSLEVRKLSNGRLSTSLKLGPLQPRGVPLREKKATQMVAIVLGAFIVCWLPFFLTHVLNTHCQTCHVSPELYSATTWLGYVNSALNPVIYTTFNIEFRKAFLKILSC
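Cells expressing the human receptor were seeded at 1500 cells/well, incubated overnight at 37 degrees C in 5% CO2, then exposed to library compounds with dopamine controls for 90 minutes at 37 degrees C before luminescent detection.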
KB-V1 MDR tox: KB-V1 MDR subline cytotoxicity; KB-V1 MDR cells viability, CellTiter-Glo, 72 h; Potency, µM (top dose mostly 46.1 µM), most hits filed as cytotoxic; 400,000 tested, 3.4% active; AID 1347076; note: potency is the fitted concentration of half-maximal effect; % is set by controls: 0 for no effect and ±100 for the full control effect; nearly all actives have a fitted effect of over 60% in size
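Potencies derive from concentration-effect curves fitted to normalized luminescence (CellTiter-Glo) of KB-V1 cells treated for 72 h at 37 degrees C in phenol-red-free DMEM containing 10% FBS.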
SW480 rereplic: DNA re-replication induction in SW480 cells; SW480 DNA re-replication, Hoechst DNA content imaging, 48 h; Potency, µM (top dose mostly 46.1 µM), for inactives: at the top dose re-replication activation, most hits filed as activators; 340,000 tested, 1.8% active; AID 624297; note: potency is the fitted concentration of half-maximal effect; % of control where 0% means no effect; nearly all actives have a fitted effect of over 55% in size
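250 cells/well; 23 nL cpd via pin tool; 48 hr, 37 C, 5% CO2; Hoechst 40 min; imager read of total nuclear intensity, ex 405/em 500-530 nm.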
KB-3-1 tox: kills parental KB-3-1 adenocarcinoma cells; 400,000 tested, 1.4% active; Potency, µM (top dose mostly 46.1 µM), actives largely listed as cytotoxic; KB-3-1 viability, CellTiter-Glo ATP luminescence, 72 h; note: potency is the fitted concentration of half-maximal effect; % is set by controls: 0 for no effect and ±100 for the full control effect; nearly all actives have a fitted effect of over 60% in size
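Cytotoxicity measured as CellTiter-Glo luminescence after 72 h at 37 C. Compound titrations were pinned onto drug-naive KB-3-1 parental adenocarcinoma cells grown in DMEM with 10% FBS, and normalized data fitted to concentration-response curves.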
MCF10A rereplic: inducers of DNA re-replication in MCF 10A breast cells; MCF 10A DNA re-replication, Hoechst nuclear intensity, 48 h; Potency, µM (top dose mostly 46.1 µM), for inactives: at the top dose activity, positive = re-replication, usual class: activators; 350,000 tested, 2.9% active; note: potency is the fitted concentration of half-maximal effect; % of control where 0% means no effect; nearly all actives have a fitted effect of over 50% in size
DRD3 agonist: activates the human D3 dopamine receptor. 410,000 tested, 0.58% active. D3R DiscoveRx beta-arrestin cells, luminescence, 90 min. max activation, %; in the data active = max activation above about 30%; note: 0% is about no effect
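Agonist mode: compounds and dopamine controls were applied to plated cells for 90 min at 37 degrees C after an overnight attachment at 1500 cells/well. Luminescent read-out followed 30 - 60 minutes at room temperature with DiscoveRx detection reagent.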
The depositor's hits bear a star; i = inactive; ? = inconclusive; nt = no result given; [ ] = dose if it differs, or a comment. Unless noted, calls come from the whole dose curve; as a rule, active = well fitted curve in the direction sought with a large enough effect; inconclusive = small, poorly fitted or top-dose-only effect, or another doubt; inactive = no such curve, though single readings can be large; an effect the other way counts as inactive or inconclusive.

SMILES	DRD3 antagonist	KB-V1 MDR tox	SW480 rereplic	KB-3-1 tox	MCF10A rereplic	DRD3 agonist
COc1ccc(C2CC(C(F)(F)F)n3nc(C(=O)NCc4c(C)nn(C)c4C)c(Cl)c3N2)cc1 (stereo unspecified)	14	6.5µM*	-4%	?	0%	1
Cc1[nH]n(-c2ccc([N+](=O)[O-])cc2)c(=O)c1C=NCCc1c[nH]c2ccccc12	1	i	3%	i	0%	37*
CCc1ccccc1NC(=O)C1CCCN(c2cnccn2)C1 (stereo unspecified)	nt	i	nt	i	nt	-11
CSc1ccc(CCNC(=O)c2ccc(-n3c(C)cc4c3CCC(C)C4)cc2)cc1 (stereo unspecified)	nt	nt	nt	nt	nt	-16
Cc1ccc(C(=O)N2N=C(c3ccc(Br)cc3)CC2c2ccccc2O)cc1 (stereo unspecified)	25	?	10%	?	18µM*	23
COc1ccccc1OCCn1cc(C(=O)c2ccco2)c2ccccc21	11	13µM*	-10%	i	15%	1
COc1ccc(C(=O)Nc2c(Cl)cc(Cl)cc2C(=O)NCc2ccco2)cc1	-15	7.3µM*	3%	i	7%	9
O=C(c1noc2c1CCCC2)N1CCN(c2ccccc2)CC1	17	18µM*	-4%	i	-2%	18
CCOC(=O)c1c(-c2cccs2)csc1NC(=O)CCCC(=O)O	-5	?	-4%	i	19%	44*
CCOC(=O)c1[nH]c2ccc(OC)cc2c1NC(=O)OC	0	i	-8%	i	-5%	-1
COc1cc(C2c3c(-c4ccccc4O)n[nH]c3C(=O)N2Cc2ccncc2)ccc1O (stereo unspecified)	nt	i	nt	i	nt	-17
CCOc1ccc(N2C(=O)C3C(c4ccccc4)=NN(c4ccccc4)C3C2=O)cc1 (stereo unspecified)	-23	i	-690%	i	24%	-8
Cc1ccc2cccc(CC(=O)NN)c2c1	8	i	nt	i	nt	-2
C[N+](C)(C)CCC(=O)N1C/C(=C/c2ccccc2)C(=O)/C(=C\c2ccccc2)C1	12	10µM*	0.73µM*	?	?	1
Cc1cc(=O)[nH]c(SCc2cccc(Br)c2)n1	80	?	-2%	i	15%	-2
Cc1ccc(S(=O)(=O)Nc2ccc3cn[nH]c3c2)c(C)c1	-10	i	16µM*	i	16%	-1
CCc1ccc(Nc2nc3ccccc3nc2NS(=O)(=O)c2ccccc2)cc1	nt	18µM*	nt	?	nt	-4
Cc1cc2c(cc1S(=O)(=O)N(C)CC(=O)Nc1cccc(C#N)c1)OCC(=O)N2	nt	i	nt	i	nt	-1
CCN1C(=O)[C@H]2[C@@H](c3ccc(-c4cc(C(C)=O)cs4)cc3)N3CCCC[C@@]3(C(=O)OC)[C@H]2C1=O	0	?	-2%	?	-11%	-9
COc1ccc(/C=C/C(=O)c2ccc(NC(=O)c3cccs3)cc2)cc1OC	24	21µM*	?	i	9.2µM*	1
CN(C(=O)c1cc2nc(-c3ccc4c(c3)OCO4)cc(C(F)(F)F)n2n1)c1ccc(OC(F)(F)F)cc1	nt	i	nt	i	nt	-4
CCN(CC)S(=O)(=O)c1ccc(C(=O)NNC(=O)C2COc3ccccc3O2)cc1 (stereo unspecified)	1	i	-3%	i	-5%	3
CC1CCN(c2nc3ccccc3nc2C(F)(F)F)CC1	nt	i	nt	i	nt	1
COc1ccc(CC(NC(C)=O)C(=O)NC2CCN(c3nc(C)cc(C)c3C#N)CC2)cc1 (stereo unspecified)	7	i	-11%	i	1%	1
COc1ccc(CCN2CC(C(=O)Nc3cccc(C(C)=O)c3)CC2=O)cc1OC (stereo unspecified)	-61*	i	-5%	i	0%	16
SMILES	DRD3 antagonist	KB-V1 MDR tox	SW480 rereplic	KB-3-1 tox	MCF10A rereplic	DRD3 agonist
CC1CCCN(CCCNC(=O)c2ccc3c(c2)N(Cc2ccccc2F)C(=O)c2ccccc2S3(=O)=O)C1 (stereo unspecified)	-112*	i	?	?	-2%	-26
COc1ccc(OC)c(NC(=O)Cn2cc(C(=O)c3ccco3)c3ccccc32)c1	7	23µM*	-2%	i	4%	-4
COc1ccc(C2=NOC(C)(c3nnc(-c4ccncc4)o3)C2)cc1 (stereo unspecified)	0	i	-13%	i	6%	23
C#CC(C)(CC)NC(=O)c1cc2c(n(-c3ccc(Cl)cc3)c1=O)CC(C)(C)CC2=O (stereo unspecified)	nt	?	nt	i	nt	8
COc1cccc2c1OCC(CN1CCN(Cc3ccccc3F)C(CCO)C1)=C2 (stereo unspecified)	-8	?	?	i	0.73µM*	-25
CC(=O)N1CCc2cc(S(=O)(=O)CCC(=O)N3CCc4ccccc4C3)ccc21	2	i	12%	i	5%	-9
Cn1nnnc1Sc1ncnc2scc(-c3cccc(S(C)(=O)=O)c3)c12	nt	?	10%	21µM*	4.6µM*	nt
c1ccc2c(c1)nnn2Cc1nnc2sc(-c3ccncc3)nn12	-11	i	-3%	i	-23%	9
C[C@H](NC(=O)c1[nH]cnc1C(=O)Nc1ccc(Cl)cc1)c1ccccc1	-11	?	-31%[9.22 µM]	?	16µM*	-20
COc1ccccc1C(=O)Nc1ccc2oc(-c3cccc4c(Br)cccc34)nc2c1	nt	nt	nt	nt	nt	9
C(=C\c1ccnc2ccccc12)/c1cccnc1	nt	i	nt	i	nt	nt
CN(C)c1ccc(/C=C2/CCc3ccccc32)cc1	nt	i	nt	i	nt	nt
CN1CCN(/C=N/c2c(C#N)cnn2Cc2ccccc2)CC1	?	10µM*	-4%	i	-2%	-55
CNC(=S)N/N=C/c1ccco1	-3	i	16µM*	i	1%	5
Cc1ccc(-c2cc(C(=O)NCCCn3ccnc3)c3cc(Br)ccc3n2)o1	0	21µM*	?	i	8%	7
COc1cccc(-c2nc(CS(=O)(=O)CC(=O)NCc3ccc(C)cc3)c(C)o2)c1	nt	i	nt	i	nt	-8
CCOC(=O)c1c(/N=C/N(C)C)sc(C=O)c1-c1ccccc1	0	i	-1%	i	9%	4
O=C(O)c1ccccc1C(=O)N1N=C(c2ccccc2)CC1c1ccccc1O (stereo unspecified)	1	i	-4%	i	17%	-2
COc1ccc(NC(=O)N2CCN(c3nc(-c4cccc(OC)c4)cs3)CC2)cc1	19	12µM*	-5%	?	?	51*
CCSc1nnc(NC(=O)Cc2ccc(OC)c(OC)c2)s1	34	i	-9%	i	1%	4

Screening results from PubChem BioAssay.
